Sampled rows, rich in hits. Any-hit rate of the full collection: about 5.9%.
ATXN2 expr inh: ATXN2 expression inhibition. 360,000 tested, 0.72% active. Potency, µM (series often up to 57 µM), without a hit: at the highest dose activity change, negative = inhibition, usual class: inhibitors. HEK-293 ATXN2-luciferase reporter, luminescence, 24 h; further: on the % scale 0 is the no-effect control and ±100 the full control effect; nearly all actives have a fitted effect of over 55% in size
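qHTS (up to 57 uM final) was run with 24 h compound exposure of reporter cells at 37 °C. Each well was multiplexed: SteadyGlo luminescence measured ATXN2-luciferase expression after a fluorogenic Gly-Phe-AFC viability readout (25 uM final).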
HepG2 viability: HepG2 cytotoxicity, counter-screen for TGF-b inhibitors; HepG2 CAGA-GFP viability, ATP luminescence, 18 h; Potency, µM (top dose mostly 46.1 µM), without a hit: top-dose activity change, negative = cytotoxicity, hits mostly cytotoxic; 410,000 tested, 0.76% active
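HepG2 CAGA-GFP cells (1000/well, DMEM with 1% FBS) received compound, then TGF-beta at 500 pg/mL final, and were incubated 18 hours at 37 degrees C. Viability was read by CellTiter-Glo luminescence. Media-only wells were set as complete cell-killing and DMSO as no toxicity.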
TGFb SMAD3 inh: TGF-b pathway inhibition. HepG2 CAGA-GFP TGF-b/SMAD3 reporter, GFP fluorescence, 18 h; TGF-beta stimulated, 500 pg/mL final. Potency, µM (highest dose often 46.1 µM), for the others: at the highest dose activity, negative = inhibition, usual class: inhibitors. 410,000 tested, 1.2% active; further: on the % scale 0 is the no-effect control and ±100 the full control effect; nearly all actives have a fitted effect of over 65% in size
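Inhibition was scored as loss of TGF-beta-induced (500 pg/mL final, 18 hours, 37 degrees C) GFP in HEPG2 cells carrying a CAGA-GFP reporter, in DMEM with 1% FBS. Well GFP was summed per cell; Activity was normalised to unstimulated and stimulated DMSO wells, then concentration-response fitting.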
S2 tox: viability counter-screen for ATXN expression inhibitors; S2 cells (HEK-293 line with an ATXN2-luciferase reporter) viability, CellTiter-Fluor protease fluorescence, 24 h; Potency, µM (titrated, usually from 56.7 µM), actives largely listed as cytotoxic; 400,000 tested, 0.49% active; AID 651635; further: nearly all actives have a fitted effect of over 40% in size
KB-V1 cytotox: KB-V1 MDR subline cytotoxicity | KB-V1 MDR cells viability, CellTiter-Glo, 72 h | Potency, µM (highest dose often 46.1 µM), actives largely listed as cytotoxic | 400,000 tested, 3.4% active | AID 1347076; further: on the % scale 0 is the no-effect control and ±100 the full control effect; nearly all actives have a fitted effect of over 60% in size
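Cytotoxicity toward P-gp-expressing KB-V1 cells was determined as loss of CellTiter-Glo luminescence after 72 h at 37 degrees C. Compounds were tested in quantitative HTS format across a concentration range, with curves fitted to normalized data.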
KB-3-1 tox: kills parental KB-3-1 adenocarcinoma cells; KB-3-1 viability, CellTiter-Glo ATP luminescence, 72 h; Potency, µM (highest dose often 46.1 µM), usual class: cytotoxic; 400,000 tested, 1.4% active; AID 1347075; further: on the % scale 0 is the no-effect control and ±100 the full control effect; nearly all actives have a fitted effect of over 60% in size
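Cells are dispensed, compounds pinned in, plates held at 37 °C for 72 h, then CellTiter-Glo is added and luminescence read after 10 minutes. Cell line: parental KB-3-1 in phenol-red-free DMEM, 10% FBS.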
Starred values were filed as active, the others as inactive; i = inactive; ? = inconclusive; · = no result given. The call rests on the fitted dose curve; in most records, active means well fitted curve in the direction sought with a large enough effect; inconclusive means small, poorly fitted or top-dose-only effect, or another doubt; inactive means no such curve, though single readings can be large; an effect the other way counts as inactive or inconclusive. Potency means the concentration at half of the fitted maximal effect.

SMILES	ATXN2 expr inh	HepG2 viability	TGFb SMAD3 inh	S2 tox	KB-V1 cytotox	KB-3-1 tox
CCOC(=O)c1c(C)[nH]c(C)c1S(=O)(=O)N1CCC(C(=O)NCc2ccccc2Cl)CC1	-6%	-15%	-25%	i	i	i
Cc1ccccc1-c1cc(C(=O)Nc2sc(C)c(C)c2C(N)=O)c2ccccc2n1	?	-44%	?	?	16µM*	i
COc1ccc(NC(=O)C(=O)NCCc2ccc(OC)c(OC)c2)c(OC)c1	-25%	1%	4%	i	i	i
CO/N=C(/CNC(=O)c1cccc(Cl)c1)c1ccc(Cl)cc1	-21%	2%	1%	i	23µM*	i
CC12CCC(=O)N1C(C(=O)N1CCN(c3ccccc3)CC1)CS2 (stereo not given)	2%	3%	5%	i	i	i
CN(C)c1ccc(-c2n(C)c3ccccc3[n+]2C)cc1	6%	-2%	-29%	i	i	2.9µM*
COc1cccc(N2CC(O)=C(c3nc4ccccc4c(=O)[nH]3)C2=N)c1	6%	-7%	-21%	i	?	4.6µM*
COc1ccc(N(C(=O)COc2c(C)cccc2C)S(=O)(=O)c2ccc(Cl)cc2)cc1	?	-36%	?	?	i	i
O=C(Nc1ccc(Cl)cn1)C1CCCN(c2ncnc3c2nc2n3CCCCC2)C1 (stereo not given)	?	1%	-7%	i	?	i
Cc1onc(-c2ccccc2)c1C(=O)N/N=C/c1cc(Br)c(O)c(Br)c1	-13%	-31%	?	i	·	·
COc1cc(OC)cc(C(=O)Nc2ccc3nc4c(c(Nc5ccc(OC)c(OC)c5)c3c2)CCCC4)c1	20µM*	16µM*	13µM*	28µM*	i	i
Cc1ccccc1OCC(=O)N/N=C/c1ccc(N2CCOCC2)o1	-37%	-46%	13µM*	i	i	?
Cc1ccccc1-c1noc(-c2ccc(N3CCN(C)CC3)c([N+](=O)[O-])c2)n1	9%	18%	?	i	i	i
CC(Sc1cn(CCNC(=O)c2ccccc2F)c2ccccc12)c1ccccc1 (stereo not given)	?	-21%	?	?	i	i
Cc1cc2c(cc1NS(=O)(=O)c1cccc(C#N)c1)n(C)c(=O)c(=O)n2C	14%	-3%	-8%	i	i	i
COc1ccc(NC(=O)CN2CCN(C(=O)N3CCOCC3)CC2)cc1	-4%	3.5µM*	0%	i	i	i
COc1ccc(-c2cn3nc4c(nc3n2)CCCC4)cc1	16µM*	0%	14%	·	?	?
Cc1ccc(N(CC(O)COCc2ccco2)S(=O)(=O)c2ccc(C)cc2)cc1 (stereo not given)	5%	-17%	2%	i	21µM*	i
Cc1ccc(NC(=O)CCNS(=O)(=O)c2cc(Br)cnc2N)cc1Cl	-9%	-14%	-28%	i	13µM*	?
CCOCCc1nn2c(=O)cc(COC(=O)COc3ccccc3Cl)nc2s1	7%	2%	10%	i	i	i
Cc1c(C(=O)NCC2COc3ccccc3O2)oc2ccc(S(=O)(=O)N3CCOCC3)cc12 (stereo not given)	-16%	-25%	-6%	?	2.3µM*	?
Cc1cccc(-c2nn3c(=O)cc(CN4CCN(C(=O)c5ccccc5Br)CC4)nc3s2)c1	-6%	-7%	?	i	i	i
COc1ccccc1C(=O)N1CCOc2ccc(CN3CCN(Cc4ccccn4)CC3)cc2C1	·	·	·	i	·	·
CCOc1ccc(N2CC(c3nc4ccccc4n3Cc3cccc(C)c3)CC2=O)cc1 (stereo not given)	?	-32%	?	?	i	i
